17 sequences from the OligoGym collection can be followed below.
Further: reference of the scale not given here.

The first test deals with ACAD10. In words: pooled miR-30 sensor sort-seq; sequence = guide strand. Particulars: shRNA.
Consider TTGAGGTCTTCGATCAGTGGGG, for which the sensor-assay potency score (higher = more potent) was -0.0648. For TTCCAGTCCATACACCGTCAGA, the sensor-assay potency score (higher = more potent) is -1.34. Turning to TACAGCTCTCTGACAGGTGGAG, the sensor-assay potency score (higher = more potent) was -0.377. Consider TTCGGTGCCATACCTCACCAGC, for which the sensor-assay potency score (higher = more potent) is -0.906.

As for TTTCTCCTTGAGGTCTTCGATC, the sensor-assay potency score (higher = more potent) was -1.58.

A further test concerns the target ACAP2. Described as above. Particulars: shRNA.
On to TTTAGGATTTCTGATCTCCTTT, for which the sensor-assay potency score (higher = more potent) was -0.154.

For the sequence TTTAGCTGTATACATTAGGGGG, the sensor-assay potency score (higher = more potent) is -0.7. Turning to TATATTCTAACTTAGAATCATC, the sensor-assay potency score (higher = more potent) is -0.946. As for TGATTGAAGAACATTAATCTGA, the sensor-assay potency score (higher = more potent) amounted to 0.0917. TACTTCTGACTGAACTTTGGGC had a sensor-assay potency score (higher = more potent) of 0.208.

With TTTAACAAAGTTCTGAAGCTGT, the sensor-assay potency score (higher = more potent) is 0.177.

Turning to TAATCTGAAGCACATAATCGAG, the sensor-assay potency score (higher = more potent) is -1.42.

TAAATCTAGACTGAACTTCTGT registered a sensor-assay potency score (higher = more potent) of 0.683. As to TTTGGTTGACATTAGCACCATT, the sensor-assay potency score (higher = more potent) is -0.325. Same read-out and setting: with TTATTCTGTATTGAAAACCAGC the figure was -0.889. The same measure, in the same setting: the figure for TATCCTTCCATAACTATGCCAT is -0.0646; for TAACTTAGAATCATCACTGGAG it is 0.563.
